Pf Dd2 growth – P. falciparum Dd2 growth inhibitors, primary screen, SYBR Green fluorescence, single dose replicates | 72 h; stronger effect = lower value | activity change, % at 10 µM | 2.3% of 94,000 active | AID 1159554, 2015; in the data active = activity change below about -80%
C diff HTS – C. difficile growth inhibitors, primary screen, HTS; Clostridium difficile clinical isolate growth, OD600, 24 h; stronger effect = lower value; AID 1259249, 2017; 0.25% of 86,000 active; growth activity, negative = inhibition, % at 16 µg/mL (by protocol);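 active = mean growth activity at or below -80% and every replicate also at or below -80%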;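 note: 0% = DMSO wells and -100% = levofloxacin 16 µg/mL wells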
The depositor's hits bear a star; ? = inconclusive; nt = no result shown; ! = not active in a repeat. Rows were chosen to be rich in hits. Some 2.3% of all compounds tested hit in one or more screens of this group.

SMILES | Pf Dd2 growth | C diff HTS
COc1ccc2c3c([nH]c2c1)[C@@H](CO)N(Cc1cccc(F)c1)CC31CN(Cc2ccccn2)C1 | ? | -0.3
COc1ccc(S(=O)(=O)Nc2cccc3c2O[C@H](CN(C)Cc2ccc(C(=O)Nc4ccccc4N)cc2)[C@@H](C)CN([C@H](C)CO)C3=O)cc1 | -31.2 | -2.9
COc1ccc(S(=O)(=O)N(C)C[C@@H]2OCCCC[C@@H](C)Oc3ccc(NC(=O)Nc4ccc5c(c4)OCO5)cc3C(=O)N([C@@H](C)CO)C[C@H]2C)cc1 | -81.8* | -0.4
COc1ccc(S(=O)(=O)Nc2ccc3c(c2)C(=O)N([C@@H](C)CO)C[C@H](C)[C@H](CN(C)C(=O)Nc2ccc(C(F)(F)F)cc2)OCCCC[C@H](C)O3)cc1 | -55.9 | 11.3
N#Cc1cccc(-c2ccc3c(c2)[C@H]2[C@H](CCN2Cc2ccncc2)[C@H](CO)N3)c1 | -68.7 | -10.5
CCCNC(=O)N1[C@H](C#N)[C@H](c2ccc(-c3ccc(C(=O)N(C)C)cc3)cc2)[C@H]1CO | -62.4 | 6.0
C[C@@H]1CCCCO[C@H](CN(C)Cc2ccc(C(=O)Nc3ccccc3N)cc2)[C@@H](C)CN([C@H](C)CO)C(=O)c2cc(NS(=O)(=O)c3ccccc3)ccc2O1 | -88.9* | -1.2
C[C@@H]1CCCCO[C@H](CN(C)S(=O)(=O)c2cccs2)[C@@H](C)CN([C@H](C)CO)C(=O)c2cc(NC(=O)NC3CCCCC3)ccc2O1 | -45.9 | 5.0
COc1cc(CN2[C@@H]3CNC[C@H]2C3c2ccc(/C=C/c3ccccc3)cc2)cc(OC)c1 (stereo partly specified) | -32.7 | -93.0*!
C[C@@H]1CCCCO[C@H](CN(C)S(=O)(=O)c2ccccc2)[C@@H](C)CN([C@H](C)CO)C(=O)c2cc(NC(=O)Nc3cccc4ccccc34)ccc2O1 | 6.0 | 0.8
COc1ccc2c3c(n(C)c2c1)[C@@H](CO)N(Cc1ccc2c(c1)OCO2)CC31CN(C(=O)c2ccc3c(c2)OCO3)C1 | -85.0* | 18.8
COc1ccc2c3c([nH]c2c1)[C@@H](CO)N(Cc1ccncc1)CC31CN(Cc2ccc(-c3ccccn3)cc2)C1 | ? | 4.3
C[C@H](CO)N1C[C@H](C)[C@@H](CN(C)C(=O)Nc2ccc(C(F)(F)F)cc2)OCCCC[C@H](C)Oc2ccc(NC(=O)Nc3cccc4ccccc34)cc2C1=O | -85.5* | -11.7
C[C@@H]1CN([C@H](C)CO)C(=O)CCCn2cc(nn2)CO[C@H]1CN(C)C(=O)Nc1ccc(C(C)(C)C)cc1 | 0.1 | 2.7
C[C@@H]1CN([C@@H](C)CO)C(=O)c2c(c3ccccc3n2C)-c2ccccc2CO[C@@H]1CN(C)C(=O)CCN(C)C | -79.0 | -5.3
C[C@@H]1CCCCO[C@H](CN(C)S(=O)(=O)c2ccccc2)[C@H](C)CN([C@@H](C)CO)C(=O)c2cc(NC(=O)c3ccccc3)ccc2O1 | -55.8 | nt
C[C@@H]1CN([C@@H](C)CO)C(=O)c2c(c3ccccc3n2C)-c2ccccc2CO[C@@H]1CN(C)S(=O)(=O)c1ccccc1 | -30.1 | nt
CS(=O)(=O)Nc1ccc2c(c1)[C@H]1C[C@@H](CC(=O)NC3CCCC3)O[C@H](CO)[C@H]1O2 | 30.8 | 1.7
COc1ccc(CN(C)C[C@H]2Oc3ccc(NC(=O)Cc4cn(C)c5ccccc45)cc3CC(=O)N([C@@H](C)CO)C[C@@H]2C)cc1 | -37.7 | -11.2
C[C@@H]1CCCCO[C@H](CN(C)C(=O)Cc2ccccc2)[C@H](C)CN([C@H](C)CO)C(=O)c2cc(NC(=O)Nc3ccccc3)ccc2O1 | -83.7* | nt
Cc1ccccc1-c1ccc(C2[C@H]3CNC[C@@H]2N3S(=O)(=O)c2cn(C)cn2)cc1 (stereo partly specified) | -1.1 | 4.2
COc1ccccc1CNC(=O)C[C@@H]1CC[C@H]2[C@@H](COc3ccc(NC(=O)Nc4ccc(F)c(F)c4)cc3C(=O)N2C)O1 | -16.9 | 3.1
CN(C)CC(=O)Nc1ccc2c(c1)[C@@H]1C[C@H](CC(=O)NCc3ccncc3)O[C@@H](CO)[C@@H]1O2 | 7.0 | 3.7
C[C@@H]1CN([C@H](C)CO)C(=O)c2cc(NC(=O)Nc3cccc4ccccc34)ccc2O[C@@H](C)CCCCO[C@H]1CN(C)Cc1ccc(C(F)(F)F)cc1 | -84.9* | 9.3
C[C@@H]1CCCCO[C@H](CN(C)S(=O)(=O)c2cccs2)[C@H](C)CN([C@H](C)CO)C(=O)c2cc(NS(=O)(=O)c3ccccc3)ccc2O1 | -82.8* | -12.4
SMILES | Pf Dd2 growth | C diff HTS
C[C@H]1CN([C@@H](C)CO)S(=O)(=O)c2ccc(C#Cc3ccc(F)cc3)cc2O[C@@H]1CN(C)S(=O)(=O)c1ccc(F)cc1 | -49.7 | -1.5
C[C@@H]1CCCCO[C@H](CN(C)C(=O)Nc2cccc3ccccc23)[C@@H](C)CN([C@H](C)CO)C(=O)c2cc(NC(=O)Nc3ccc(F)cc3)ccc2O1 | -34.3 | -2.6
O=C(c1ccncc1)N1CC(=O)N2[C@H](C1)[C@@H](c1ccc(-c3cccnc3)cc1)[C@@H]2CO | -86.1* | -0.6
O=C(CC(F)(F)F)N1C[C@@H]2[C@H](c3ccccc31)[C@@H](CO)N2CC1CCOCC1 | -27.4 | 5.3
O=C(C[C@H]1C[C@H]2c3cc(NC(=O)NC4CCCC4)ccc3O[C@H]2[C@H](CO)O1)NCc1cc(F)ccc1F | 1.0 | 1.8
Cc1ccc(S(=O)(=O)N(C)C[C@@H]2OCCCC[C@@H](C)Oc3ccc(NC(=O)Nc4ccccc4)cc3C(=O)N([C@H](C)CO)C[C@H]2C)cc1 | -84.8* | 16.6
COc1ccc(NC(=O)Nc2ccc3c(c2)CC(=O)N([C@@H](C)CO)C[C@@H](C)[C@@H](CN(C)CC2CC2)O3)cc1 | -82.6* | -2.4
C[C@H]1CN([C@@H](C)CO)S(=O)(=O)c2ccc(C#Cc3ccncc3)cc2O[C@@H]1CN(C)S(=O)(=O)c1ccc(F)cc1 | -88.0* | -2.4
C[C@@H]1CN([C@H](C)CO)C(=O)c2cc(NC(=O)CCCCCC(=O)Nc3ccccc3N)ccc2O[C@@H]1CN(C)Cc1ccc(Cl)c(Cl)c1 | -47.2 | nt
O=C(N[C@@H]1CC[C@@H](CCn2cc(-c3ccccc3)nn2)O[C@H]1CO)c1cnccn1 | -6.0 | -9.0
C[C@@H]1CCCCO[C@H](CN(C)C(=O)Nc2ccc3c(c2)OCO3)[C@H](C)CN([C@H](C)CO)C(=O)c2cc(NC(=O)Cc3ccccc3)ccc2O1 | -82.2* | 0.8
COCC#Cc1ccc2c(c1)O[C@H](CN(C)C(=O)CN(C)C)[C@@H](C)CN([C@@H](C)CO)S2(=O)=O | -7.9 | -10.0
COc1cccc(NC(=O)N2[C@@H](CO)[C@@H](c3ccccc3)[C@@H]2CNCC(C)C)c1 | -81.2* | -3.9
C[C@H]1CN([C@@H](C)CO)C(=O)c2c(c3ccccc3n2C)-c2ccccc2CO[C@H]1CN(C)C(=O)Cc1ccccc1 | -70.2 | -1.0
C[C@@H]1CN([C@H](C)CO)C(=O)Cc2cc(NC(=O)Nc3ccc(F)cc3)ccc2O[C@H]1CN(C)Cc1ccc(C(=O)Nc2ccccc2N)cc1 | -39.1 | 8.5
Cc1cccc(CN(C)C[C@@H]2Oc3ncc(Br)cc3C(=O)N([C@H](C)CO)C[C@@H]2C)c1 | 19.2 | -2.5
C[C@@H]1CN([C@H](C)CO)C(=O)c2cccc(NC(=O)CCCCCC(=O)Nc3ccccc3N)c2O[C@H]1CN(C)Cc1ccc(Cl)c(Cl)c1 | -86.1* | -10.1
O=C(C[C@H]1C[C@@H]2c3cc(NC(=O)c4cccnc4)ccc3O[C@@H]2[C@@H](CO)O1)NCc1cc(F)ccc1F | 4.5 | -7.6

Screens as filed in PubChem.
